Compound activity as filed in PubChem BioAssay.
A selection: hits, their analogues and other compounds. The true share with any hit is near 14%.
NS1 inh – qHTS Assay for Inhibitors of Influenza NS1 Protein Function; Potency, µM (series often up to 46.1 µM), for inactives: top-dose activity, positive = more growth; 0.4% of 270,000 active; calls by dose curve; also: potency is read from the fitted curve at half-maximal effect; actives are rising curves; nearly all actives have a fitted effect of over 50% in size
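Read-out: OD600 growth recovery of NS1-expressing budding yeast. Cells grown overnight at 30C in -URA glucose medium, washed, resuspended and diluted 1:100 in 2% galactose assay medium, pH 6.0. Same strain lacking NS1 served as positive control.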
Giardia FBPA inh – qHTS Assay for Inhibitors of Fructose-1,6-bisphosphate Aldolase from Giardia Lamblia; Potency, µM (series often up to 59.6 µM), for the others: at the highest dose activity, negative = inhibition, most hits filed as inhibitors; A8B2U2; purified Giardia FBPA; AID 2451, 2010; 0.71% of 290,000 active; also: potency is read from the fitted curve at half-maximal effect; % is scaled to controls: 0 for no effect and ±100 for the full control effect; nearly all actives have a fitted effect of over 55% in size
Target sequence (A8B2U2 whole entry, looked up): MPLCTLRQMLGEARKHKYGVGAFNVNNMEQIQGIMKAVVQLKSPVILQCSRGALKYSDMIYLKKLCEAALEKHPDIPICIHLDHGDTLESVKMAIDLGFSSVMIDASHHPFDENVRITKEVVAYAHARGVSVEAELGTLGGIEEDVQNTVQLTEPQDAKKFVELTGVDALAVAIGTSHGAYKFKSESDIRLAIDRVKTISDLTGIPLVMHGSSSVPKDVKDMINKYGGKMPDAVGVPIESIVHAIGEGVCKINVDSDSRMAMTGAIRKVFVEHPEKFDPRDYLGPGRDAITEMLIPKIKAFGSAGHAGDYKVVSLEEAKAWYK
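40 nM FBPA preincubated 10 min at RT with compound (up to 57.5 uM final), then substrate plus GAPDH/TPI/NAD/arsenate coupling and diaphorase/resazurin added. Fluorescence read after 20 min at RT, 525/598 nm.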
LmPK inh – qHTS Assay for Inhibitors of Leishmania Mexicana Pyruvate Kinase (LmPK) | purified LmPK, Kinase-Glo ATP luminescence, 1 h | 0.37% of 290,000 active | Q27686 | Potency, µM (doses to about 57.5 µM), for inactives: at the top dose activity change, negative = inhibition, most hits filed as inhibitors; also: potency is read from the fitted curve at half-maximal effect; % is scaled to controls: 0 for no effect and ±100 for the full control effect
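Purified LmPK (0.1 nM) with 0.5 mM PEP and 0.1 mM ADP in imidazole buffer pH 7.2 with MgCl2/KCl, 1 h at room temperature. ATP formed was read by luciferase luminescence and normalized to no-enzyme and uninhibited controls.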
Shiga inhibitor – A qHTS for Small Molecule Inhibitors of Shiga Toxin; inhibition, % at 38.7 µM; AID 2315, 2010; Vero cells, Shiga toxin protein synthesis inhibition reporter; 9.2% of 290,000 active; in the data active = inhibition mostly above about 28%, no sharp cut-off; inactive = mostly below about 43%; also: 0% is about no effect
CHX counter – Cycloheximide Counterscreen for Small Molecule Inhibitors of Shiga Toxin. cell reporter, cycloheximide protein synthesis inhibition counterscreen. max response, %. 12% of 300,000 active. AID 2314, 2010; in the data active = max response mostly above about 13%, no sharp cut-off; inactive = mostly below about 14%; also: read at 38.3 µM for the half of the compounds with a filed dose; 0% is about no effect
Starred values were filed as active, the others as inactive; u = inconclusive; x = no result shown. Unless noted, calls follow the shape of the dose curve; as a rule, active = well fitted curve in the direction sought with a large enough effect; inconclusive = small, poorly fitted or top-dose-only effect, or another doubt; inactive = no such curve, though single readings can be large; an effect the other way counts as inactive or inconclusive.

SMILES	NS1 inh	Giardia FBPA inh	LmPK inh	Shiga inhibitor	CHX counter
CCc1ccccc1N(CC(=O)NC1CCCC1)C(=O)CNC(=O)c1cccs1	-5.6%	5.4%	-4.7%	-7.2	-1.7
Cc1nn(C)c(N)c1[N+](=O)[O-]	-1.6%	5.8%	-0.4%	34.0	-2.5
COc1ccccc1/C=C/C(=O)Nc1cccc(S(=O)(=O)NC2=NCCCCC2)c1	x	-2.2%	1.0%	38.1	3.8
COc1ccc(C(=O)OCC(=O)NC(C)(C)C)cc1[N+](=O)[O-]	-9.5%	-0.5%	4.2%	-9.3	-3.1
COc1ccc(-c2cc3ncnc(Cl)c3s2)cc1	-10.0%	-29.0%	0.1%	57.7	32.6*
COc1ccc(/C=C/C(=O)c2ccc(Cl)s2)cc1O	-210.7%	-17.4%	-0.8%	59.8	24.0*
CCOC(=O)c1c(C)[nH]c(C(=O)NCc2ccco2)c1C	x	3.0%	-1.2%	52.7*	43.5*
CCN(CC)CC(=O)Nc1ccc2c(c1)Nc1ccccc1CC2	-9.6%	u	-2.8%	33.0*	21.1*
O=C(NCCCCc1ccccc1)Nc1ccc(F)cc1	-77.6%	4.6%	-7.8%	31.1*	11.2
CC(=O)Nc1ccc(S(=O)(=O)NC(CC(=O)NCCc2ccccc2)C(C)C)cc1 (centres undefined)	-6.3%	5.8%	7.9%	52.0	30.6*
O=C(NNC1=Nc2ccccc2SC1)c1ccccc1F	-0.6%	6.9%	2.7%	71.9*	39.3*
COc1cc(/C=N/N(C)C)cc(Br)c1O	-0.6%	-13.1%	-14.4%	17.9	10.1
COc1cccc(NC(=O)c2ccccc2Br)c1	-5.0%	0.1%	-0.5%	x	28.2*
c1ccn2cc(-c3ccc4c(c3)OCO4)cc2c1	7.5%	-29.4%	-10.9%	48.4	8.3
CCCCOc1ccc(CCC(=O)N/N=C/c2ccco2)cc1	-4.0%	-5.7%	5.5%	10.8	11.8*
CCn1cc(Br)c(C(=O)Nc2cccc(Cl)c2)n1	-41.6%	-3.6%	-2.0%	72.8*	17.9*
S=C(c1ccc(-c2ccccc2Cl)o1)N1CCOCC1	-91.7%	-7.1%	-1.9%	93.4*	23.7*
O=C(Nc1ccc2oc(-c3ccncc3)nc2c1)c1ccccc1	x	4.7%	5.7%	18.0	6.2
Cc1cccn2cc(CCNS(=O)(=O)c3cccs3)nc12	-1.4%	-5.9%	0.4%	53.2	20.7*
Cc1ccnc(SCC(=O)Nc2sccc2C#N)n1	-3.8%	x	1.5%	17.4	12.2*
O=S(=O)(NCc1ccccc1Br)c1cccs1	-10.8%	-1.1%	-3.3%	-5.5	11.1*
O=C(NC1CC1)c1sc2cc([N+](=O)[O-])ccc2c1Cl	12.0%	-0.1%	-2.0%	18.0	26.9*
Cc1ccc2nc(C)c(C(=O)N/N=C/c3cccs3)n2c1	-1.9%	-6.3%	-0.5%	23.3	9.4
N#Cc1cccc(-n2c(-c3ccccc3)nnc2-c2ccccc2)c1C#N	26.0%	-8.6%	5.4%	24.3	19.0*
N#Cc1c(NC(=O)c2ccncc2)sc2c1CCC2	-17.4%	u	14.9%	47.4*	16.8*
SMILES	NS1 inh	Giardia FBPA inh	LmPK inh	Shiga inhibitor	CHX counter
C/C(=N\NC(=O)c1ccc(C)cc1C)c1ccc(-n2ccnc2)cc1	-0.1%	6.2%	-2.2%	34.5	26.6*
O=C(NC1CCN(C(=O)Nc2cccc(F)c2)CC1)c1ccco1	4.7%	5.3%	-8.3%	-2.7	-4.3
CC(=O)c1ccc(NC(=O)CCNC(=O)c2ccc(Cl)cc2)cc1	-1.1%	-2.7%	3.5%	35.6	1.4
Cc1ccc(NC(=O)c2ccc3ccccc3n2)cc1S(=O)(=O)N1CCOCC1	x	-9.8%	8.3%	50.8	6.2
CCCCC(=O)c1c(O)c2ccccc2oc1=O	-82.2%	-20.4%	-0.9%	-13.1	11.0
CCOc1ccc(-c2cc(C(=O)N3CCN(c4ccccn4)CC3)c3ccccc3n2)cc1	-31.4%	-6.5%	1.3%	53.9*	35.2*
O=C1C=C(Nc2ccc(O)cc2)C(=O)c2ccccc21	-33.9%	u	u	68.0*	44.4*
CCN(CC)CCn1c2ccccc2c2n[nH]c(=S)nc21	-6.9%	-5.1%	-3.7%	-9.5	-3.4
Cc1ccc(-c2onc3ccc(Br)cc23)cc1	0.5%	-3.5%	2.0%	-3.8	10.8
CCn1cc(Br)c(C(=O)Nc2nccs2)n1	2.2%	-6.3%	-3.0%	72.8*	26.8*
COc1ccc(-c2nc3cnc(Nc4ccccc4)nc3n(CCC#N)c2=O)cc1	x	4.9%	x	x	x
CCc1ccc(Nc2nc(N)nc(CSc3nc4ccccc4s3)n2)cc1	-6.6%	-6.4%	5.5%	49.1*	29.0
Cc1csc(NC(=O)Nc2ccc(Cl)cc2)n1	0.3%	-2.6%	11.2%	61.7*	47.7*
CC/C(C)=N\Nc1nc(-c2cc3cc(OC)ccc3oc2=O)cs1	12.3%	-17.7%	-1.5%	73.0*	34.0*
C=CCc1c(C)nc2cc(-c3ccc(C)cc3)[nH]n2c1=O	14.7%	-25.4%	2.4%	72.2*	53.8*
CS(=O)(=O)N1CCN(c2ccc(NC(=O)Cc3ccccc3)cc2)CC1	12.7%	-4.5%	-4.7%	43.5	21.9
O=C1CC(c2ccc3c(c2)OCCO3)Oc2ccc([N+](=O)[O-])cc21 (centres undefined)	-3.8%	2.0%	-5.0%	88.4*	45.9*
O=c1[nH]n(-c2ccc(F)cc2)c2ncccc12	-98.1%	-0.7%	0.2%	-9.0	8.8
Cc1onc(C(=O)Nc2sc3c(c2C#N)CCCC3)c1[N+](=O)[O-]	x	-11.5%	-21.8%	81.5*	33.4*
COc1ccc2nc(SCC(=O)NCc3ccccc3)[nH]c2c1	15.6%	5.9%	5.9%	-6.5	0.2
COc1ccc(N/C=C/C(=O)c2ccc(Oc3ncccn3)cc2)cc1	2.2%	-0.6%	1.2%	10.9	10.2
O=C(COc1ccccc1Br)NC1CCCC1	-3.3%	4.9%	6.5%	77.6*	31.9*
CCOC(=O)c1cnn(-c2ccc(C)cc2)c1N	0.1%	-2.3%	-2.9%	74.9*	32.8*
Cc1ccc(OCC(=O)N/N=C\c2cccs2)c([N+](=O)[O-])c1	-1.5%	0.1%	2.7%	37.0*	39.1*
CC(NC(=O)c1sc2cc([N+](=O)[O-])ccc2c1Cl)C(C)(C)C (centres undefined)	5.8%	-0.7%	8.9%	1.9	-1.8
CCNc1ncc2nc(-c3ccc(OC)cc3)c(=O)n(CCOC)c2n1	x	6.0%	x	x	x
O=S(=O)(NNc1cccc(Cl)n1)c1ccc(Cl)cc1	-23.5%	u	2.1%	-9.5	2.7
O=C(O)C1CCN(C(=O)CCc2ccccc2)CC1	1.2%	6.7%	6.6%	10.8	-2.3
COc1ccc(C(=O)N2CCC3(CCCN(c4cccc(-c5ccccc5)c4)C3)CC2)cc1	x	0.1%	x	x	x
